# Measured values taken from PubChem BioAssay AID1508601 (ICCB-Longwood Screening Facility, Harvard Medical School, 2020).
# Values joined by “and” are separate entries in the source; they are usually repeats but may differ in a detail not shown here. Identical values can stand only once. The whole screen tested about 5,700 compounds, of which about 85 (1%) were called active. Cut-off read from the data, not from the text of the source: active = p53-positive nuclei above about 36% (passing the limit was not always enough); inactive = the rest. For the sample, actives were picked, then their nearest neighbours and some compounds at random.
# How the values were obtained:
# [1] = p53 stabilisation in HPV-positive human cells, imaging, p53-positive nuclei imaging, 24 h, 48 h (AID 1508601); conditions: 24/48 h
# [2] = molecular target: Cellular tumor antigen p53 (Homo sapiens) (UniProt P04637); assay: as above; conditions: 24/48 h, stronger effect = higher value
# Cellular tumor antigen p53 (Homo sapiens), sequence (P04637 whole entry, looked up): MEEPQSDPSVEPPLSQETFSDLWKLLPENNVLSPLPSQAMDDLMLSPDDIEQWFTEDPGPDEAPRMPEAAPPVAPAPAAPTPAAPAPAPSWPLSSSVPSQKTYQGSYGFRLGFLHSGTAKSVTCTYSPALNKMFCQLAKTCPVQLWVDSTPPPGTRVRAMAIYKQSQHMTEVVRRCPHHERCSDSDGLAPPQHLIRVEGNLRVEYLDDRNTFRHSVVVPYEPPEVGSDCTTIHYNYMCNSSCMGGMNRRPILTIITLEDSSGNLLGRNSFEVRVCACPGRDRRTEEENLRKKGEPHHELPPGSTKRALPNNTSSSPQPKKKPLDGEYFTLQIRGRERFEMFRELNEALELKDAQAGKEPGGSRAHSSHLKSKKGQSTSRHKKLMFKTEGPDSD
# [3] = measured here: cell number at 24 h, Library stock concentration: 3.33 mM
# [4] = measured here: cell number at 48 h, Library stock concentration: 3.33 mM
# [5] = Library stock concentration: 3.33 mM
# [6] = measured here: p53 positive nuclei at 24 h, Library stock concentration: 3.33 mM
# [7] = measured here: cell number at 24 h, Library stock concentration: 46 uM
# [8] = measured here: cell number at 24 h, Library stock concentration: 278 uM
# [9] = measured here: cell number at 24 h, Library stock concentration: 1.67 mM
# [10] = measured here: cell number at 24 h, Library stock concentration: 10 mM
# [11] = measured here: cell number at 48 h, Library stock concentration: 46 uM
# [12] = measured here: cell number at 48 h, Library stock concentration: 278 uM
# [13] = measured here: cell number at 48 h, Library stock concentration: 1.67 mM
# [14] = measured here: cell number at 48 h, Library stock concentration: 10 mM
# [15] = Library stock concentration: 46 uM
# [16] = Library stock concentration: 278 uM
# [17] = Library stock concentration: 1.67 mM
# [18] = Library stock concentration: 10 mM
# [19] = measured here: p53 positive nuclei at 24 h, Library stock concentration: 46 uM
# [20] = measured here: p53 positive nuclei at 24 h, Library stock concentration: 278 uM
# [21] = measured here: p53 positive nuclei at 24 h, Library stock concentration: 1.67 mM
# [22] = measured here: p53 positive nuclei at 24 h, Library stock concentration: 10 mM
# [23] = measured here: cell number at 24 h, Library stock concentration: 80 uM
# [24] = measured here: cell number at 24 h, Library stock concentration: 400 uM
# [25] = measured here: cell number at 24 h, Library stock concentration: 2 mM
# [26] = measured here: cell number at 48 h, Library stock concentration: 80 uM
# [27] = measured here: cell number at 48 h, Library stock concentration: 400 uM
# [28] = measured here: cell number at 48 h, Library stock concentration: 2 mM
# [29] = Library stock concentration: 80 uM
# [30] = Library stock concentration: 400 uM
# [31] = Library stock concentration: 2 mM
# [32] = measured here: p53 positive nuclei at 24 h, Library stock concentration: 80 uM
# [33] = measured here: p53 positive nuclei at 24 h, Library stock concentration: 400 uM
# [34] = measured here: p53 positive nuclei at 24 h, Library stock concentration: 2 mM
smiles,measurement,setting,value
O=C(NN=Cc1ccc(O)c(O)c1)c1cc2ccccc2cc1O,"nuclei count, normalised",[1]; [3],108%
same,"nuclei count, normalised",[1]; [4],99.5%
same,"p53-positive nuclei, normalised",[2]; [5],0.0529% (inactive)
same,"p53-positive nuclei, normalised",[2]; [6],-0.25%
CCOC(=O)NC1CCC2C(C1)CC1C(=O)OC(C)C1C2C=Cc1ccc(-c2cccc(F)c2)cn1 (stereo unspecified),"nuclei count, normalised",[1]; [7],115%
same,"nuclei count, normalised",[1]; [8],108%
same,"nuclei count, normalised",[1]; [9],101%
same,"nuclei count, normalised",[1]; [10],105%
same,"nuclei count, normalised",[1]; [11],117%
same,"nuclei count, normalised",[1]; [12],109%
same,"nuclei count, normalised",[1]; [13],107%
same,"nuclei count, normalised",[1]; [14],107%
same,"p53-positive nuclei, normalised",[2]; [15],-0.0807% (inactive)
same,"p53-positive nuclei, normalised",[2]; [16],-0.17% (inactive)
same,"p53-positive nuclei, normalised",[2]; [17],0.0724% (inactive)
same,"p53-positive nuclei, normalised",[2]; [18],-0.166% (inactive)
same,"p53-positive nuclei, normalised",[2]; [19],-0.0891%
same,"p53-positive nuclei, normalised",[2]; [20],-0.151%
same,"p53-positive nuclei, normalised",[2]; [21],-0.079%
same,"p53-positive nuclei, normalised",[2]; [22],0.188%
Nc1ccccc1NC(=O)c1ccc(CNc2nccc(-c3cccnc3)n2)cc1,"nuclei count, normalised",[1]; [23],128%
same,"nuclei count, normalised",[1]; [24],124%
same,"nuclei count, normalised",[1]; [25],125%
same,"nuclei count, normalised",[1]; [3],42.1%
same,"nuclei count, normalised",[1]; [10],49.9%
same,"nuclei count, normalised",[1]; [26],109%
same,"nuclei count, normalised",[1]; [27],107%
same,"nuclei count, normalised",[1]; [28],98.1%
same,"nuclei count, normalised",[1]; [4],30.1%
same,"nuclei count, normalised",[1]; [14],29.3%
same,"p53-positive nuclei, normalised",[2]; [29],8% (inactive)
same,"p53-positive nuclei, normalised",[2]; [30],0.396% (inactive)
same,"p53-positive nuclei, normalised",[2]; [31],1.82% (inactive)
same,"p53-positive nuclei, normalised",[2]; [5],23.5% (inactive)
same,"p53-positive nuclei, normalised",[2]; [18],83.5% (active)
same,"p53-positive nuclei, normalised",[2]; [32],4.97%
same,"p53-positive nuclei, normalised",[2]; [33],0.046%
same,"p53-positive nuclei, normalised",[2]; [34],0.551%
same,"p53-positive nuclei, normalised",[2]; [6],10.3%
same,"p53-positive nuclei, normalised",[2]; [22],87.6%
Nc1ccccc1NC(=O)c1ccc(CNC(=O)OCc2cccnc2)cc1,"nuclei count, normalised",[1]; [7],96%
same,"nuclei count, normalised",[1]; [23],114%
same,"nuclei count, normalised",[1]; [8],104%
same,"nuclei count, normalised",[1]; [24],118%
same,"nuclei count, normalised",[1]; [9],107%
same,"nuclei count, normalised",[1]; [25],124%
same,"nuclei count, normalised",[1]; [3],104%
same,"nuclei count, normalised",[1]; [10],90.8% and 96%
same,"nuclei count, normalised","[1]; measured here: cell number at 24 h, concentration not given here",107%
same,"nuclei count, normalised",[1]; [11],96.3%
same,"nuclei count, normalised",[1]; [26],103%
same,"nuclei count, normalised",[1]; [12],103%
same,"nuclei count, normalised",[1]; [27],100%
same,"nuclei count, normalised",[1]; [13],95.3%
same,"nuclei count, normalised",[1]; [28],101%
same,"nuclei count, normalised",[1]; [4],88.9%
same,"nuclei count, normalised",[1]; [14],58% and 57.5%
same,"nuclei count, normalised","[1]; measured here: cell number at 48 h, concentration not given here",103%
same,"p53-positive nuclei, normalised",[2]; [15],-0.0533% (inactive)
same,"p53-positive nuclei, normalised",[2]; [29],-0.489% (inactive)
same,"p53-positive nuclei, normalised",[2]; [16],-0.145% (inactive)
same,"p53-positive nuclei, normalised",[2]; [30],-0.1% (inactive)
same,"p53-positive nuclei, normalised",[2]; [17],3.54% (inactive)
same,"p53-positive nuclei, normalised",[2]; [31],0.00969% (inactive)
same,"p53-positive nuclei, normalised",[2]; [5],0.482% (inactive)
same,"p53-positive nuclei, normalised",[2]; [18],17.1% (inactive) and 14.2% (inactive)
same,"p53-positive nuclei, normalised",[2]; concentration not given here,0.78% (inactive)
same,"p53-positive nuclei, normalised",[2]; [19],0.084%
same,"p53-positive nuclei, normalised",[2]; [32],-0.0702%
same,"p53-positive nuclei, normalised",[2]; [20],-0.207%
same,"p53-positive nuclei, normalised",[2]; [33],0.0634%
same,"p53-positive nuclei, normalised",[2]; [21],5.23%
same,"p53-positive nuclei, normalised",[2]; [34],0.00201%
same,"p53-positive nuclei, normalised",[2]; [6],0.899%
same,"p53-positive nuclei, normalised",[2]; [22],34.2% and 14.9%
same,"p53-positive nuclei, normalised","[2]; measured here: p53 positive nuclei at 24 h, concentration not given here",0.224%
Cc1ccc(NC(=O)c2ccc(CN3CCN(C)CC3)cc2)cc1Nc1nccc(-c2cccnc2)n1,"nuclei count, normalised",[1]; [23],114%
same,"nuclei count, normalised",[1]; [24],85.7%
same,"nuclei count, normalised",[1]; [25],91%
same,"nuclei count, normalised",[1]; [3],99% and 103%
same,"nuclei count, normalised",[1]; [10],87.2%
same,"nuclei count, normalised",[1]; [26],112%
same,"nuclei count, normalised",[1]; [27],84.9%
same,"nuclei count, normalised",[1]; [28],92.2%
same,"nuclei count, normalised",[1]; [4],99.2% and 104%
same,"nuclei count, normalised",[1]; [14],87.9%
same,"p53-positive nuclei, normalised",[2]; [29],0.0518% (inactive)
same,"p53-positive nuclei, normalised",[2]; [30],0.00427% (inactive)
same,"p53-positive nuclei, normalised",[2]; [31],-0.0247% (inactive)
same,"p53-positive nuclei, normalised",[2]; [5],-0.686% (inactive) and -0.212% (inactive)
same,"p53-positive nuclei, normalised",[2]; [18],-0.182% (inactive)
same,"p53-positive nuclei, normalised",[2]; [32],0.0696%
same,"p53-positive nuclei, normalised",[2]; [33],0.334%
same,"p53-positive nuclei, normalised",[2]; [34],0.0437%
same,"p53-positive nuclei, normalised",[2]; [6],-0.375% and -0.356%
same,"p53-positive nuclei, normalised",[2]; [22],-0.0433%
